Each structure is given as a SMILES string. Compounds without any hit were thinned out: in the full panel of roughly 83,000, 20% have a hit.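 Interpretation: 100, growth as untreated; towards 0, rising growth inhibition; 0, no net growth; 0 to -100, cell death. Compounds scoring below 10 were considered active.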 A number with no mark means an inactive call. Calls of active or inactive are those of the source.

The test system of the experiment is MDA-MB-468 breast. As to the kind of experiment: NCI-60 one-dose screen, 48 h (100 = growth as untreated, 0 = no growth, -100 = all killed). As to conditions: 10 µM unless noted.
With `Fc1ccc(Nc2ccnc(N3CCN(c4ccnc5cc(Cl)ccc45)CC3)n2)cc1`, the growth is 15.9%. With `C=C(C)[C@@H]1CC[C@]2(COP(=O)(OCC)OCC)CC[C@]3(C)[C@H](CC[C@@H]4[C@@]5(C)CCCNC(C)(C)[C@@H]5CC[C@]43C)[C@@H]12` the figure was 24.6%; with `Cc1cc(OC(=O)c2ccc([N+](=O)[O-])cc2)nc2[nH]c(=O)sc12`, 100%. With `Brc1ccc(-c2cc(-c3ccc4c(c3)OCCO4)n[nH]2)s1` the figure was 7.7% (active); with `Cc1cc(C)c2c(n1)sc1c(Nc3ccc(OCc4ccccc4)cc3)ncnc12`, 101%. Regarding `CC/C=C\C/C=C\C[C@H]1C/C=C2/C(=O)C=C[C@H]2C/C=C\CCC(=O)O1`, the growth is -7.14% (active).

Regarding `O=C1Nc2ccc(Br)cc2C1=N/C=c1\[nH]c(=O)/c(=C/c2ccc(Cl)cc2)s1`, the growth is 86.6%. Regarding `COc1ccc(Nc2nccc(N3CCN(c4c5ccc(Cl)cc5nc5ccc(OC)cc45)CC3)n2)cc1`, the growth was 31.5%. As for `CC(CO)(CO)C(=O)O`, the growth was 99.9%. With `O=C1c2ccccc2C(=O)N1/N=C/c1ccc2c(c1)OCO2`, the growth was 103%. The figure for `COc1ccc(Nc2ncc(Br)c(NCCCNC(=O)c3cccs3)n2)cc1` is 51.1%. Regarding `O=C(CSc1nc2ccccc2c(=O)n1-c1ccc(S(=O)(=O)Nc2ccc(Cl)nn2)cc1)Nc1ccc(S(=O)(=O)Nc2ccc(Cl)nn2)cc1`, the growth was 94.9%.

Regarding `Cn1cc2c(c1)-c1c(sc3nc(-c4ccc(NC(=O)Nc5cc(C(C)(C)C)on5)cc4)cn13)CC2`, the growth was 68.8%. With `CCCCn1c(=O)c(/C=C/C(=O)/C=C/c2cc3ccccc3n(CCCC)c2=O)cc2ccccc21` the figure was -59.4% (active); with `CC[n+]1c(/C=C/C=C2\N(C)c3ccccc3C2(C)C)sc2ccccc21`, -12.3% (active); with `Nc1nc(Cl)cc(Cl)n1`, 99.4%. As for `NC(=O)C1(N2CCCCC2)CCN(CCCC(=O)c2ccc(F)cc2)CC1`, the growth is -10.6% (active). Consider `COc1cc(C(=O)c2cc(C(C)=O)c3ccc(C)cn23)cc(OC)c1OC`, for which the growth was -2.89% (active).

As for `C=C1C(=O)O[C@H]2[C@H]1CC/C(Cn1cc(-c3ccc(OC)cc3)nn1)=C\CC[C@@]1(C)O[C@@H]21`, the growth is -42.8% (active). On to `CCCS(=O)(=O)Nc1cccc(Nc2ncnc3cc(NC(=O)CCl)ccc23)c1Cl`, for which the growth is -41.8% (active).

On to `CCN1C(=O)N(CC)C2Nn3c(s/c(=C\c4ccccc4F)c3=O)=NC21` (centres undefined), for which the growth is 28.9%.

For the compound `Cc1cc2c(c(C)c1Cl)C(=O)/C(=C/c1ccco1)O2`, the growth is -2.58% (active). For `N=C(N)c1ccc(-c2ccc(-c3cccs3)s2)s1`, the growth is -90.3% (active). With `COc1cc(/C=C/C(=O)N2CCN(C(=O)c3cc(OC)c(OC)c(OC)c3)CC2)ccc1OCCCN1C(=O)c2cccc3cccc(c23)C1=O` the figure was 102%.
